Our source for the growth values is PubChem BioAssay (NCI).

Compounds without any hit were thinned out: in the full panel of roughly 83,000, 20% have a hit.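 Each cell line was grown in a 96-well plate and treated with one concentration of compound for 48 hours. Values below 10 were considered active.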 A number with no mark means an inactive call. Activity calls are given as the source filed them.

Some test systems named below: HCT-15 colon; HT29 colon; SNB-75 CNS; SNB-19 CNS; U251 CNS; PC-3 prostate; SK-MEL-5 melanoma; UACC-62 melanoma; LOX IMVI melanoma; SK-MEL-28 melanoma.
Common to all, as to assay: NCI-60 one-dose screen, 48 h (100 = growth as untreated, 0 = no growth, -100 = all killed)
What all share (details): 10 µM unless noted

For the molecule `C=C(C)[C@@H]1CC[C@]2(COC(=O)c3ccccc3C(=O)O)CC[C@]3(C)[C@H](CC[C@@H]4[C@@]5(C)CC[C@H](OC(=O)c6ccccc6C(=O)O)C(C)(C)[C@@H]5CC[C@]43C)[C@@H]12`, the growth was 18.1% [100 µM] with HCT-15 colon; 64.3% [100 µM] in the assay with HT29 colon; -20.7% [100 µM] (active) in the assay on SNB-75 CNS; 4.01% [100 µM] (active) in the assay with SNB-19 CNS; 4.32% [100 µM] (active) with U251 CNS; 16.2% [100 µM] in the assay on PC-3 prostate. Besides, the growth in the assay on SK-MEL-5 melanoma was 11.9% [100 µM]; in the assay with UACC-62 melanoma, -18.7% [100 µM] (active); in the assay with LOX IMVI melanoma it was 11.2% [100 µM]; with SK-MEL-28 melanoma it was 31.3% [100 µM].
Take `C=C(C)[C@@H]1CC[C@]2(C(=O)O)CC[C@]3(C)[C@H](CC[C@@H]4[C@@]5(C)C/C(=C/c6ccco6)C(=O)C(C)(C)[C@@H]5CC[C@]43C)[C@@H]12`: the growth with HCT-15 colon was -65.6% [100 µM] (active); with HT29 colon, -56.2% [100 µM] (active); in the assay with SNB-75 CNS it was -70.3% [100 µM] (active); with SNB-19 CNS it was -51.5% [100 µM] (active); in the assay with U251 CNS, -58.6% [100 µM] (active); in the assay on PC-3 prostate, -49.3% [100 µM] (active). Also, the growth was -73.5% [100 µM] (active) with SK-MEL-5 melanoma, -97.6% [100 µM] (active) in the assay on UACC-62 melanoma, -60.6% [100 µM] (active) with LOX IMVI melanoma and -64.7% [100 µM] (active) with SK-MEL-28 melanoma.
`Cc1cnc(N)nc1OCC(C)(C)CNC(=O)c1cccc(-c2ccc(S(=O)(=O)Nc3ccc4c(c3)N(C(=O)C3CC3)CCC4)cc2)c1`: the growth in the assay on HCT-15 colon is 67.6%; in the assay with HT29 colon it was 42.1%; in the assay with SNB-75 CNS, 48.1%; in the assay with SNB-19 CNS, 67.9%; in the assay with U251 CNS it was 59.4%; with PC-3 prostate, 51.8%. The growth in the assay on SK-MEL-5 melanoma was -36.1% (active); in the assay with UACC-62 melanoma it was 47.8%; in the assay on LOX IMVI melanoma, 76.6%; in the assay on SK-MEL-28 melanoma it was 82.4%.
In the case of `Cc1ccc(-c2cc(O)c(-c3ccc(C)cc3C)cc2O)c(C)c1`, the growth was 29.5% with HCT-15 colon; 42.3% with HT29 colon; 45.9% in the assay with SNB-75 CNS; 71.9% with SNB-19 CNS; 38.2% in the assay with U251 CNS; 52.1% in the assay with PC-3 prostate. The growth in the assay with SK-MEL-5 melanoma was 12.4%; in the assay on UACC-62 melanoma, 54.8%; in the assay on LOX IMVI melanoma it was 33.4%; in the assay on SK-MEL-28 melanoma, 85.2%.
Turning to `Nn1c(Nc2ccc(S(=O)(=O)Nc3ncccn3)cc2)nnc(/C=C/c2c(O)ccc3ccccc23)c1=O`, the growth is 91.3% with HCT-15 colon; 105% in the assay on HT29 colon; 92.2% with SNB-75 CNS; 96.8% with SNB-19 CNS; 85.8% in the assay on U251 CNS; 75.4% with PC-3 prostate. The growth with SK-MEL-5 melanoma is 88.2%; with UACC-62 melanoma, 84.3%; with LOX IMVI melanoma, 84.3%; with SK-MEL-28 melanoma, 112%.
As for `C#C[C@]1(O)CC[C@H]2[C@@H]3CC=C4c5nc(Nc6ccccn6)sc5CC[C@]4(C)[C@H]3CC[C@@]21C`, the growth in the assay with HCT-15 colon was 1.7% (active); in the assay with HT29 colon, 16.9%; with SNB-75 CNS, -42.4% (active); in the assay with SNB-19 CNS, 11%; in the assay on U251 CNS, -26.2% (active); in the assay with PC-3 prostate, -28.6% (active). Besides, the growth in the assay with SK-MEL-5 melanoma was -82.2% (active); with UACC-62 melanoma it was -28.4% (active); in the assay on LOX IMVI melanoma it was -68% (active); in the assay on SK-MEL-28 melanoma, -68.2% (active).
Turning to `Cn1cc(-c2noc(-c3cn(C)c4ncc(Br)cc34)n2)c2cc(Cl)ccc21`, the growth in the assay with HCT-15 colon was 87.6%; in the assay on HT29 colon it was 67.3%; in the assay on SNB-75 CNS, 56.2%; in the assay on SNB-19 CNS, 63%; in the assay on U251 CNS, 97.5%; with PC-3 prostate, 80.3%. The growth in the assay with SK-MEL-5 melanoma is 83.9%; with UACC-62 melanoma, 78.5%; in the assay on LOX IMVI melanoma it was 65.4%; with SK-MEL-28 melanoma, 86.8%.
With `C=CCc1nc2ccccc2s1`, the growth in the assay with HCT-15 colon is 94.3%; in the assay on HT29 colon it was 89.9%; in the assay on SNB-75 CNS, 90.2%; in the assay with SNB-19 CNS, 110%; in the assay with U251 CNS, 100%; in the assay on PC-3 prostate it was 88.1%. Also, the growth in the assay with SK-MEL-5 melanoma is 114%; in the assay on UACC-62 melanoma, 106%; with LOX IMVI melanoma, 99.3%; in the assay with SK-MEL-28 melanoma, 106%.
For `CC(=O)Nc1ccc2nc3ccc(NC(C)=O)cc3[n+](-c3ccccc3)c2c1`, the growth in the assay with HCT-15 colon is 104%; with HT29 colon, 115%; in the assay with SNB-75 CNS, 82.2%; in the assay with SNB-19 CNS it was 94.2%; in the assay with U251 CNS it was 109%; in the assay on PC-3 prostate it was 104%. The growth was 96.3% in the assay with SK-MEL-5 melanoma, 103% in the assay with UACC-62 melanoma, 96.8% in the assay with LOX IMVI melanoma and 166% with SK-MEL-28 melanoma.
For `N#Cc1ccc(-c2ccc(COc3ccc(CC4SC(=O)NC4=O)cc3)cc2)cc1` (stereo not given), the growth is 63.6% with HCT-15 colon; 103% in the assay with HT29 colon; 67.8% in the assay with SNB-75 CNS; 63.3% in the assay on SNB-19 CNS; 63% in the assay with U251 CNS; 54.4% in the assay with PC-3 prostate. In addition, the growth with SK-MEL-5 melanoma is -18.3% (active); in the assay on UACC-62 melanoma, 51.4%; with LOX IMVI melanoma, 48.5%; in the assay with SK-MEL-28 melanoma, 79%.
For `C=CCCC1(C)NC(=O)NC1=O` (stereo not given), the growth is 105% with HCT-15 colon; 93.2% in the assay with HT29 colon; 89.3% with SNB-75 CNS; 99.6% in the assay on SNB-19 CNS; 103% in the assay on U251 CNS; 86.5% in the assay on PC-3 prostate. Further, the growth in the assay with SK-MEL-5 melanoma was 104%; in the assay on UACC-62 melanoma, 99.2%; in the assay with LOX IMVI melanoma it was 93.7%; in the assay on SK-MEL-28 melanoma it was 106%.
As to `O=C(N/N=C\c1cc(Cl)ccc1O)N/N=C/c1cc(Cl)ccc1O`, the growth is 32.5% in the assay on HCT-15 colon; 93.9% in the assay with HT29 colon; 39.8% with SNB-75 CNS; 58.2% in the assay with SNB-19 CNS; 49.9% in the assay with U251 CNS; 40% in the assay on PC-3 prostate. For the same molecule, the growth is 52.1% in the assay with SK-MEL-5 melanoma, 54.7% with UACC-62 melanoma, 42.6% in the assay with LOX IMVI melanoma and 80.4% in the assay on SK-MEL-28 melanoma.
As for `COc1ccc(C(C(=O)O)c2ccc(OC)cc2)cc1`, the growth in the assay on HCT-15 colon is 99.4%; in the assay on HT29 colon, 114%; with SNB-75 CNS it was 72.2%; with SNB-19 CNS it was 113%; with U251 CNS it was 113%; in the assay on PC-3 prostate, 101%. For the same molecule, the growth with SK-MEL-5 melanoma was 110%; with UACC-62 melanoma it was 116%; with LOX IMVI melanoma, 106%; with SK-MEL-28 melanoma it was 107%.
On to `O=C(Nc1ccc(F)cc1)c1ccccc1`, for which the growth in the assay with HCT-15 colon was 96.6%; with HT29 colon it was 114%; with SNB-75 CNS, 106%; in the assay on SNB-19 CNS it was 101%; in the assay with U251 CNS, 102%; in the assay on PC-3 prostate it was 108%. The growth in the assay on SK-MEL-5 melanoma is 101%; with UACC-62 melanoma, 90.8%; with LOX IMVI melanoma it was 105%; with SK-MEL-28 melanoma it was 101%.
`CC(C)CCSc1nc(N)nc2nc[nH]c12`: the growth was 107% in the assay on HCT-15 colon; 114% in the assay with HT29 colon; 101% with SNB-75 CNS; 93.3% in the assay with SNB-19 CNS; 100% in the assay with U251 CNS; 93.7% with PC-3 prostate. For the same molecule, the growth in the assay on SK-MEL-5 melanoma was 93.2%; in the assay on UACC-62 melanoma, 82.3%; with LOX IMVI melanoma, 86.8%; with SK-MEL-28 melanoma it was 121%.
As for `COc1ccc2c(c1)C(C)Cc1c(ncnc1-n1cnc3ccccc31)N2C` (stereo not given), the growth with HCT-15 colon was 16.1%; in the assay on HT29 colon, -17.8% (active); in the assay with SNB-75 CNS, 37.5%; in the assay with SNB-19 CNS, 33.4%; with U251 CNS, 21.4%; in the assay with PC-3 prostate, 17.5%. The growth with SK-MEL-5 melanoma is 11.2%; in the assay with UACC-62 melanoma, 39%; in the assay on LOX IMVI melanoma it was 26.6%; in the assay on SK-MEL-28 melanoma, 59.5%.
With `COc1ccc(-c2cc(-c3ccccc3)nc(SCCCCCC(=O)NO)n2)cc1`, the growth with HCT-15 colon is 78.1%; in the assay with HT29 colon it was 23%; in the assay on SNB-75 CNS it was 44.1%; in the assay with SNB-19 CNS, 70.5%; in the assay with U251 CNS it was 56.4%; in the assay on PC-3 prostate, 70.7%. In addition, the growth was 33.2% in the assay with SK-MEL-5 melanoma, 26.2% in the assay on UACC-62 melanoma, 59.2% with LOX IMVI melanoma and 49.3% with SK-MEL-28 melanoma.
With `O=C(CSc1nc2ccc([N+](=O)[O-])cc2[nH]1)Nc1ccc(F)c(Cl)c1`, the growth in the assay on HCT-15 colon is 18.5%; with HT29 colon, 14.4%; with SNB-75 CNS, 28.7%; with SNB-19 CNS, 11.6%; in the assay with U251 CNS it was 11.6%; in the assay with PC-3 prostate it was 8.99% (active). The growth with SK-MEL-5 melanoma was -10.8% (active); in the assay on UACC-62 melanoma, 5.92% (active); with LOX IMVI melanoma, 24.2%; in the assay with SK-MEL-28 melanoma, 22%.
In the case of `COc1ccc2c(c1)C(C)Cc1c(Cl)ncnc1N2C` (stereo not given), the growth was 4.94% (active) in the assay on HCT-15 colon; -3.53% (active) in the assay with HT29 colon; 2.7% (active) in the assay on SNB-75 CNS; 27.7% in the assay on SNB-19 CNS; 15.5% in the assay with U251 CNS; 11.4% with PC-3 prostate. For the same molecule, the growth with SK-MEL-5 melanoma was -83.6% (active); in the assay on UACC-62 melanoma it was 0.755% (active); in the assay with LOX IMVI melanoma it was -69.2% (active); with SK-MEL-28 melanoma, 14.8%.
For the molecule `c1ccc(-c2n[nH]c(-c3ccccn3)n2)nc1`, the growth was 96.4% with HCT-15 colon; 108% in the assay with HT29 colon; 101% in the assay on SNB-75 CNS; 99.5% in the assay on SNB-19 CNS; 110% in the assay with U251 CNS; 94.4% in the assay on PC-3 prostate. Besides, the growth was 102% in the assay on SK-MEL-5 melanoma, 104% in the assay with UACC-62 melanoma, 115% with LOX IMVI melanoma and 149% with SK-MEL-28 melanoma.
